# Counter-ions that a name gives are not always drawn.
# What was measured:
# Settings in all cases: incubation time: 27 h, anaerobic, 37 °C;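 for the amine columns active = adjusted P below 0.05 in both replicates with a change the same way and a mean fold change under 0.8 or over 1.25; inactive = the rest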
# [1] = tested on: Clostridium sporogenes DSM 1664; test: growth (OD595) fold change vs plate DMSO controls (fold change (ratio)); higher = more growth
# Method in brief: (§1)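 Growth is the fold change relative to the median of plate DMSO controls. Readings came from anaerobic mGAM cultures in 96-well plates grown for 27 h at 37 °C and read at 595 nm. They were blank-subtracted, corrected for compound background with 20 µM compound solutions in water, and converted to OD with a calibration factor of 5. Values are means of 2 biological replicates, and fold changes above 1.5 were set to NA.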
# Escherichia coli IAI1 [2] = test: as above
# Method in brief: as §1
# [3] = tested on: Klebsiella aerogenes DSM 30053; test: as above
# Method in brief: as §1
# [4] = tested on: Ruminococcus gnavus DSM 108212; test: as above
# Method in brief: as §1
# [5] = tested on: Klebsiella aerogenes DSM 30053; test: fold change of Histamine concentration vs plate DMSO controls (fold change (ratio)); higher = more amine produced, active = hit call of the paper (significant change in both replicates, either direction)
# Method in brief: (§2)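 Amine values are fold changes relative to DMSO-only wells on the same plate. They derive from 27 h, 37 °C anaerobic mGAM cultures of four gut bacterial strains in 80 µL wells, dosed at 20 µM final, or 50 µM final for sweeteners. Extraction of the whole culture, LC–triple-quadrupole MS in dynamic MRM mode, external calibration curves and within-batch drift correction were used, with 2 biological replicates averaged.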
# [6] = tested on: Clostridium sporogenes DSM 1664; test: fold change of Tryptamine concentration vs plate DMSO controls (fold change (ratio)); higher = more amine produced, active = hit call of the paper (significant change in both replicates, either direction)
# Method in brief: as §2
# [7] = tested on: Ruminococcus gnavus DSM 108212; test: as above
# Method in brief: as §2
# Escherichia coli IAI1 [8] = test: fold change of Putrescine concentration vs plate DMSO controls (fold change (ratio)); higher = more amine produced, active = hit call of the paper (significant change in both replicates, either direction)
# Method in brief: as §2
# [9] = tested on: Klebsiella aerogenes DSM 30053; test: as above
# Method in brief: as §2
# Escherichia coli IAI1 [10] = test: fold change of Cadaverine concentration vs plate DMSO controls (fold change (ratio)); higher = more amine produced, active = hit call of the paper (significant change in both replicates, either direction)
# Method in brief: as §2
# [11] = tested on: Klebsiella aerogenes DSM 30053; test: as above
# Method in brief: as §2
# [12] = tested on: Ruminococcus gnavus DSM 108212; test: fold change of 2-Phenylethylamine concentration vs plate DMSO controls (fold change (ratio)); higher = more amine produced, active = hit call of the paper (significant change in both replicates, either direction)
# Method in brief: as §2
Compound,growth [1],growth (Escherichia coli IAI1 [2]),growth [3],growth [4],fold change of Histamine concentration [5],fold change of Tryptamine concentration [6],fold change of Tryptamine concentration [7],fold change of Putrescine concentration (Escherichia coli IAI1 [8]),fold change of Putrescine concentration [9],fold change of Cadaverine concentration (Escherichia coli IAI1 [10]),fold change of Cadaverine concentration [11],fold change of 2-Phenylethylamine concentration [12]
N#Cc1ccc(Oc2ccc3c(c2)COB3O)cc1 [Crisaborole] (20 µM),1.06,0.983,1.02,1.12,0.998 (inactive),0.95 (inactive),0.688 (active),1.03 (inactive),0.987 (inactive),1 (inactive),0.994 (inactive),0.799 (inactive)
CN1CCC(=C2c3ccccc3Sc3ccccc32)CC1 [Pimethixene maleate] (20 µM),1.13,0.985,0.967,1.26,1.02 (inactive),1.01 (inactive),0.87 (inactive),0.974 (inactive),0.991 (inactive),1.02 (inactive),0.993 (inactive),0.865 (inactive)
O=C(O)CCc1nc(-c2ccccc2)c(-c2ccccc2)o1 [Oxaprozin] (20 µM),1.08,1.04,0.984,1.06,1.04 (inactive),1.03 (inactive),1.03 (inactive),1.01 (inactive),1 (inactive),0.96 (inactive),0.979 (inactive),1.1 (inactive)
CC(=O)N[C@@H](CC(=O)O)C(=O)N[C@@H](CCC(=O)O)C(=O)O [Spaglumic acid] (20 µM),1.09,0.992,1.03,1.18,1.03 (inactive),1.02 (inactive),0.995 (inactive),0.939 (inactive),0.993 (inactive),0.988 (inactive),0.988 (inactive),1.02 (inactive)
CC(=O)O[C@]1(C(C)=O)CC[C@H]2[C@@H]3C=C(Cl)C4=CC(=O)[C@@H]5C[C@@H]5[C@]4(C)[C@H]3CC[C@@]21C [Cyproterone acetate] (20 µM),1.17,0.908,0.894,0.639,0.982 (inactive),0.986 (inactive),0.938 (inactive),1.02 (inactive),1 (inactive),0.999 (inactive),0.996 (inactive),0.927 (inactive)
CCC(NC(C)C)C(O)c1ccc(O)c(O)c1 (stereo not given) [Isoetharine mesylate salt] (20 µM),1.13,1.06,0.99,0.992,1 (inactive),0.966 (inactive),0.977 (inactive),1.11 (inactive),0.995 (inactive),0.987 (inactive),0.994 (inactive),0.92 (inactive)
O=c1[nH]cc(F)c(=O)[nH]1 [5-fluorouracil] (20 µM),1.2,0.87,0.897,1.21,0.728 (inactive),0.767 (inactive),0.917 (inactive),0.626 (inactive),0.961 (inactive),0.945 (inactive),0.979 (inactive),0.918 (inactive)
O=[N+]([O-])c1ccc(O)c2ncccc12 [Nitroxoline] (20 µM),1.24,0.52,0.522,0.97,0.93 (inactive),0.897 (inactive),0.693 (active),0.496 (active),0.894 (inactive),1.49 (active),0.948 (inactive),0.766 (inactive)
C=C(CC)C(=O)c1ccc(OCC(=O)O)c(Cl)c1Cl [Ethacrynic acid] (20 µM),1.11,0.984,1.01,1.19,0.964 (inactive),1.01 (inactive),0.941 (inactive),0.972 (inactive),1.03 (inactive),0.985 (inactive),0.999 (inactive),0.917 (inactive)
CC(=O)OC(C)OC(=O)C(C)c1ccc(-c2ccccc2)c(F)c1 (stereo not given) [Flurbiprofen axetil] (20 µM),1.11,1.03,0.976,0.996,1.01 (inactive),1.04 (inactive),1.07 (inactive),1.04 (inactive),1 (inactive),1.07 (inactive),0.987 (inactive),1.04 (inactive)
CCN(Cc1ccncc1)C(=O)C(CO)c1ccccc1 (stereo not given) [Tropicamide] (20 µM),0.93,1.01,1.04,0.969,0.947 (inactive),1.06 (inactive),0.984 (inactive),1.03 (inactive),0.967 (inactive),0.991 (inactive),1.03 (inactive),0.959 (inactive)
CC(C)(C)C(=O)OCOC(=O)[C@@H]1N2C(=O)[C@@H](NC(=O)[C@H](N)c3ccccc3)[C@H]2SC1(C)C [Pivampicillin] (20 µM),0,0.949,0.986,0,1.04 (inactive),0.0632 (active),0.0656 (active),1.01 (inactive),1 (inactive),0.968 (inactive),0.976 (inactive),0.0585 (active)
Cc1c(NC(C)C)c(=O)n(-c2ccccc2)n1C [Isopyrin hydrochloride] (20 µM),1.12,1.02,1.02,1,0.951 (inactive),1.03 (inactive),1.2 (inactive),1.14 (inactive),0.943 (inactive),1.02 (inactive),1 (inactive),1.32 (inactive)
CN1CCC(=C2c3ccccc3CCc3cccnc32)CC1 [Azatadine maleate] (20 µM),0.968,0.983,0.994,0.99,1.05 (inactive),1.14 (inactive),1.01 (inactive),1.34 (inactive),1.01 (inactive),0.966 (inactive),1 (inactive),1.03 (inactive)
CCCC1O[C@@H]2C[C@H]3[C@@H]4CCC5=CC(=O)C=C[C@]5(C)[C@H]4[C@@H](O)C[C@]3(C)[C@]2(C(=O)CO)O1 (stereo not given in full) [Budesonide] (20 µM),1.13,0.993,0.997,1.08,1.06 (inactive),0.934 (inactive),0.998 (inactive),1.02 (inactive),1.01 (inactive),1.02 (inactive),0.994 (inactive),0.984 (inactive)
OC[C@@H](O)[C@@H](O[C@H]1O[C@H](CO)[C@@H](O)[C@H](O)[C@H]1O)[C@H](O)[C@@H](O)CO [Maltitol] (50 µM),1,0.988,1.02,0.976,1 (inactive),1.01 (inactive),0.988 (inactive),1.05 (inactive),1.02 (inactive),1.04 (inactive),1.01 (inactive),0.941 (inactive)
O=C(O)Cc1ccccc1Nc1c(Cl)cccc1Cl [Diclofenac sodium] (20 µM),0.954,0.984,0.986,1.03,1.06 (inactive),0.699 (active),0.988 (inactive),1.02 (inactive),1 (inactive),1.01 (inactive),1 (inactive),0.989 (inactive)
OCCN1C[C@H](O)[C@@H](O)[C@H](O)[C@H]1CO [Miglitol] (20 µM),1.09,1.01,1.02,1.05,1.02 (inactive),1 (inactive),1.02 (inactive),1 (inactive),1.01 (inactive),0.964 (inactive),1.01 (inactive),1.03 (inactive)
Cc1c(N(C)C)c(=O)n(-c2ccccc2)n1C [Amidopyrine] (20 µM),0.923,1.02,0.997,1.18,0.997 (inactive),0.979 (inactive),1.16 (inactive),0.995 (inactive),0.986 (inactive),0.985 (inactive),1.03 (inactive),1.19 (inactive)
CC(C)c1nc(N(C)S(C)(=O)=O)nc(-c2ccc(F)cc2)c1/C=C/[C@@H](O)C[C@@H](O)CC(=O)O [Rosuvastatin] (20 µM),0.904,1.22,1.02,1.01,0.953 (inactive),1.03 (inactive),0.989 (inactive),1.06 (inactive),1 (inactive),0.951 (inactive),0.989 (inactive),1 (inactive)
C[N+](C)(C)CCOC(N)=O [Carbachol chloride] (20 µM),0.948,1,0.997,1.09,1.01 (inactive),1.07 (inactive),1.09 (inactive),0.986 (inactive),0.983 (inactive),0.957 (inactive),1.01 (inactive),1.11 (inactive)
CCOC(=O)c1ccc(OC(=O)CCCCCNC(=N)N)cc1 [Gabexate mesilate] (20 µM),1.07,1,0.974,1.02,0.978 (inactive),0.953 (inactive),0.865 (inactive),1.01 (inactive),1.07 (inactive),0.998 (inactive),1.04 (inactive),0.776 (inactive)
Cc1ccc(C)c(OCCCC(C)(C)C(=O)O)c1 [Gemfibrozil] (20 µM),1.11,1.01,1.07,0.931,1.02 (inactive),1.01 (inactive),1.05 (inactive),0.995 (inactive),1.02 (inactive),0.968 (inactive),0.994 (inactive),1.03 (inactive)
O=C(O)COC(=O)Cc1ccccc1Nc1c(Cl)cccc1Cl [Aceclofenac] (20 µM),1.1,1.11,1.14,0.993,0.97 (inactive),0.959 (inactive),0.984 (inactive),1.08 (inactive),1.01 (inactive),0.962 (inactive),1.01 (inactive),1.05 (inactive)
O=C(c1ccccc1)c1ccc2n1CCC2C(=O)O (stereo not given) [Ketorolac tromethamine] (20 µM),0.909,1.04,0.976,0.993,1.04 (inactive),1.08 (inactive),1.03 (inactive),1.15 (inactive),1.03 (inactive),1.07 (inactive),0.995 (inactive),0.994 (inactive)

# Source: the supplement of paper PMC12494721
